Data taken from PubChem BioAssay (Tox21).
Records with an inconclusive call do not appear. Values without a mark were called inactive. Active and inactive are the calls of the source. Calls come from the whole dose curve; as a rule, active = well fitted cell-killing curve with a large enough effect in the repeat runs; inconclusive = weak or mixed curves, or effect the other way; inactive = no such curve, though single readings can be large or run the other way.

test: qHTS assay to identify small molecule antagonists of the progesterone receptor (PR) signaling pathway - cell viability counter screen (AID 1346798); conditions: PR-UAS-bla HEK293T viability, CellTiter-Glo luminescence, 16 h; series mostly up to 92.4 µM; activity change, negative = cytotoxicity: at the top concentration; note: nearly all actives have a fitted effect of over 50% in size
Text: National Center for Advancing Translational Sciences [NCATS]
NIH Chemical Genomics Center [NCGC]
U.S. Environmental Protection Agency [EPA]
National Institutes of Environmental Health Sciences [NIEHS]
National Toxicology Program [NTP]
U.S. Food and Drug Administration [FDA]
Progesterone receptor (PR), a nuclear hormone receptor, plays an important role in development, metabolic homeostasis and reproduction. It is activated by the steroid hormone progesterone. Endocrine disrupting chemicals (EDCs) and their interactions with steroid hormone receptors like PR causes disruption of normal endocrine function. To identify the compounds that inhibit PR signaling, a PR-UAS-bla GripTite cell line i.e. PR-UAS-bla HEK293T (Invitrogen, Carlsbad, CA, USA) containing a beta-lactamase reporter gene under the control of an UAS response element was used to screen Tox21 10K compound library. The cytotoxicity of the Tox21 compound library against the PR-bla cell line was tested in parallel by measuring the cell viability using CellTiter-Glo assay in the same wells.
Tox21 Assay Protocol Summary:
PR-UAS-bla HEK293T cells were dispensed at 3,000 cells/4 uL of assay medium containing 2% charcoal stripped FBS per well into black wall/clear-bottom 1536-well plates using a Multidrop Combi (ThermoFisher Scientific, Waltham, MA) dispenser. After the assay plates were incubated at a 37C and 5% CO2 for 4 hr, 23 nL of compounds dissolved in DMSO, positive controls or DMSO only was transferred to the assay plate by a Pintool station (Kalypsys, San Diego, CA), followed by addition of 1 uL of R5020 in assay medium using a Flying Reagent Dispenser (FRD, Aurora Discovery, San Diego, CA). The plates were incubated at 37C and 5% CO2 for 16 hr. Then 1 uL of LiveBLAzer B/G FRET substrate was added using a Flying Reagent Dispenser, the plates were incubated at room temperature for 2 hours, and fluorescence intensity was measured by an Envision plate reader (PerkinElmer, Shelton, CT). For cell viability readout that measures cytotoxicity, 4 uL/well of CellTiter-Glo reagent was added into the assay plates using a FRD. After 30 min incubation at room temperature, the luminescence intensity in the plates was measured using a ViewLux (PerkinElmer) plate reader.
% is set by controls: 0 for no effect and ±100 for the full control effect; potency is the fitted concentration of half-maximal effect.

Row | Compound | Potency | activity change, negative = cytotoxicity
1 | C[C@H]1O[C@@H](O[C@H]2CC[C@@]3(C)[C@H](CC[C@@H]4[C@@H]3C[C@@H](O)[C@]3(C)[C@@H](C5=CC(=O)OC5)CC[C@]43O)C2)C[C@H](O)[C@@H]1O[C@H]1C[C@H](O)[C@H](O[C@H]2C[C@H](O)[C@H](O[C@@H]3O[C@H](CO)[C@@H](O)[C@H](O)[C@H]3O)[C@@H](C)O2)[C@@H](C)O1 | 0.298 µM (active) | –
2 | CCc1cccc(CC)c1 | – | -11.9%
3 | CC(Cc1ccc(O)c(O)c1)C(C)Cc1ccc(O)c(O)c1 (stereo not given) | – | 1.8%
4 | CCC(O)CO (stereo not given) | – | 4.03%
5 | Cn1c(=O)[nH]c2ncn(C)c2c1=O | – | -1.84%
6 | C1CCSC1 | – | -11.4%
7 | CN1CCN(C)CC1 | – | -16.6%
8 | ClC(c1ccccc1)(c1ccccc1)c1ccccc1 | – | 13.9%
9 | c1ccc(C[P+](c2ccccc2)(c2ccccc2)c2ccccc2)cc1 | – | 0.265%
10 | Cc1ccc(C2OC[C@@H]3OC(c4ccc(C)cc4)O[C@H]([C@H](O)CO)[C@@H]3O2)cc1 (stereo not given in full) | – | 24.3%
11 | O=C(O)CN(CCCN(CC(=O)O)CC(=O)O)CC(=O)O | – | -17.6% [at 18.9 µM]
12 | CCCCNc1ccc(NCCCC)c2c1C(=O)c1ccccc1C2=O | – | -7.34% [at 18.9 µM]
13 | CCN(CC)c1ccc2c(c1)Oc1cc(N(CC)CC)ccc1C21OC(=O)c2ccccc21 | – | 11.2% [at 42.5 µM]
14 | O=C(CCN1CCC(c2ccccc2)C1)c1ccc2c(c1)OCCO2 (stereo not given) | – | -2.47% [at 42.5 µM]
15 | CCCCCc1ccc(O)cc1 | – | -9.39%
16 | C=CC(=O)OCCOC1C2CCC1C1CC=CC12 (stereo not given) | – | 13.6% [at 18.9 µM]
17 | CCOC(=O)[C@H](O)[C@@H](O)C(=O)OCC | – | -12.1%
18 | CCN(CC)c1ccc(C=O)c(O)c1 | – | -15.5%
19 | CC/C(=C(/c1ccc(O)cc1)c1ccc(OCCN(C)C)cc1)c1ccccc1 | 32 µM (active) | –
20 | C=Cc1ccncc1 | – | -7.41%

Row | Compound | Potency | activity change, negative = cytotoxicity
21 | Cc1cccc(C)c1C | – | -8.45%
22 | COc1c(Br)cc(Br)c(C)c1Br | – | 7.45%
23 | C=C[Si](C)(C)Cl | – | -4.28% [at 8.39 µM]
24 | CC(C)c1ccc2sc3ccccc3c(=O)c2c1 | – | -14.4%
25 | CCCC(C)C=O (stereo not given) | – | 4.09%
26 | CC1CCC(C(C)(C)O)CC1 (stereo not given) | – | -2.21%
27 | C=CC(C)(C)O | – | -13.7%
28 | CCC(C)(C)c1ccc(CC(C)CN2C[C@@H](C)O[C@@H](C)C2)cc1 (stereo not given in full) | – | 4.59% [at 42.5 µM]
29 | CC(=O)Nc1ccc(N=Nc2cc(C)ccc2O)cc1 | – | 34.6%
30 | CC(C)=CCC[C@H](C)CC=O | – | -6.96%
31 | CC(=O)N(C)C | – | 0.3%
32 | NC(=O)C1CO1 (stereo not given) | – | 9.23%
33 | CC/C=C\C/C=C\C/C=C\CCCCCCCC(=O)OC | – | 7.18%
34 | Cn1ccnc1 | – | -3.61%
35 | CCC1(C)C(=O)N(Cl)C(=O)N1Cl (stereo not given) | – | 5.17%
36 | C=C1CC[C@H]2O[C@]2(C)CC[C@@H]2[C@@H]1CC2(C)C | – | -2.95%
37 | C=C1C(CCl)(CCl)C2(Cl)C(Cl)C(Cl)C1(Cl)C2(Cl)Cl (stereo not given) | 67.8 µM (active) | –
38 | C=COCCCC | – | 0.466%
39 | CC(=O)[C@]1(O)Cc2c(O)c3c(c(O)c2[C@@H](O[C@H]2C[C@H](N)[C@H](O)[C@H](C)O2)C1)C(=O)c1ccccc1C3=O | – | 26.3% [at 42.5 µM]
40 | Brc1cc(Br)cc(Br)c1 | – | 0.711%
